Screening results: PubChem, The Scripps Research Institute Molecular Screening Center
hcDAF-12 act: activates DAF-12 receptor from parasite H. contortus; activation, % at 6.8 µM; AID 652067; HEK293 hcDAF-12 lit1-tk-luc reporter, luminescence; 0% DMSO, 100% Δ7-dafachronic acid; hit rate 1.4% among 370,000;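 active = activation above the mean of all tested compounds plus 3 SD, cut at about 5.5% in these data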;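 note: 100% = response to 3 µM Δ7-dafachronic acid high control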
DAX1 inh-1: DAX1 (NR0B1) inhibition, primary screen; HEK293T StAR-luciferase reporter, SF-1/DAX-1 repression relief; inhibition, % at 6.8 µM; hit rate 1.1% among 370,000;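 active = inhibition above the mean over all tested compounds plus 3 SD, cut at about 3.6% in these data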;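 note: 0% = DAX-1 cells with DMSO and 100% = cells lacking DAX-1 with DMSO; higher inhibition means more luminescence from relief of DAX-1 repression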
DAX1 inh-2: inhibitors of human orphan nuclear receptor DAX1 (NR0B1); P51843; HEK293 Gal4-DAX1 luciferase reporter, luminescence; inhibition, % at 6.75 µM; hit rate 0.99% among 340,000;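 active = inhibition above the mean over all tested compounds plus 3 SD, cut at about 4.2% in these data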;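 note: 0% = DAX1-transfected cells with DMSO and 100% = empty-vector control cells with DMSO; inhibition shows as a rise in luminescence from relieved DAX1 repression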
Target sequence (P51843 207-470 limits assumed): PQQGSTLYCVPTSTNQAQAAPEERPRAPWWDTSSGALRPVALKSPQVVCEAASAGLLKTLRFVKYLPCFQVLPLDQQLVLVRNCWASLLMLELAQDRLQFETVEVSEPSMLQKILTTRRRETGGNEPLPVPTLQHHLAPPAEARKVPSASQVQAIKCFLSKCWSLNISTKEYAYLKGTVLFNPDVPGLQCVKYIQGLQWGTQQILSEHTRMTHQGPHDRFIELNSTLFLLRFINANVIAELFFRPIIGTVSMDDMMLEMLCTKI
ssDAF-12 act: activators of S. stercoralis DAF-12 nuclear receptor; HEK293 ssDAF-12/GRIP1 lit1-tk-luc reporter, luminescence; % of 3 µM dafachronic acid response; activation, % at 6.8 µM; hit rate 1% among 370,000; AID 652126;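 active = activation above the mean over all tested compounds plus 3 SD, cut at about 0.9% in these data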;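 note: 0% = DMSO-only wells and 100% = 3 µM delta7-dafachronic acid wells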
hgDAF12 agonist: activates the H. glycines DAF-12 receptor ligand-binding domain | HEK293 GAL4-hgDAF12 UAS-luciferase reporter, agonist luminescence; normalized to butyrate control | activation, % at 6.8 µM | hit rate 1.8% among 370,000;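 active = activation above a cutoff set at the mean of all screened compounds plus 3 SD, cut at about 10% in these data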;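 note: 0% = DMSO wells and 100% = sodium butyrate wells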
Numbers without * were called inactive. Hits are enriched below; roughly 4.1% of the tested compounds scored in any of these assays.

For COc1ccc(-c2nc(CN3CCCCC3c3cccnc3)c(C)o2)c(F)c1 (stereo unspecified) the results were hcDAF-12 act -0.6, DAX1 inh-1 0.3, DAX1 inh-2 -0.2, ssDAF-12 act -1.1 and hgDAF12 agonist 11.9*.
`Cc1cc(-c2nnc(CCC(=O)NCc3cccc(C(F)(F)F)c3)o2)no1` gave hcDAF-12 act 0.0, DAX1 inh-1 -0.7, DAX1 inh-2 -0.4, ssDAF-12 act -0.3 and hgDAF12 agonist 3.0.
Screening O=C(Cn1c(=O)c2cccn2c2cccnc21)NCCCN1CCN(c2ccc(Cl)cc2)CC1 returned hcDAF-12 act -3.2, ssDAF-12 act -1.4 and hgDAF12 agonist 3.1.
Screening Cc1cccc(S(=O)(=O)N2CCC[C@H]2C(=O)N2CCC[C@@H]2C(=O)NCc2ccccc2)c1 returned hcDAF-12 act 0.1, DAX1 inh-1 -0.8, ssDAF-12 act -1.1 and hgDAF12 agonist -1.8.
For C/C(=N\NC(=O)c1cccnc1)c1cc2ccccc2o1 the results were hcDAF-12 act 0.3, DAX1 inh-1 -0.4, DAX1 inh-2 -0.7, ssDAF-12 act -0.3 and hgDAF12 agonist 3.8.
Screening Cc1ccc(-c2cc(NC(=O)CCl)n(-c3ccccc3)n2)cc1 returned hcDAF-12 act -1.1, DAX1 inh-1 -1.6, DAX1 inh-2 -1.0, ssDAF-12 act -1.3 and hgDAF12 agonist -3.4.
Screening COCCNC(=O)C(=O)NNS(=O)(=O)c1ccc2ccccc2c1 returned hcDAF-12 act -0.8, DAX1 inh-1 0.3, DAX1 inh-2 0.3, ssDAF-12 act -0.8 and hgDAF12 agonist 0.5.
`COC(=O)/C(=C/c1cn(C(C)=O)c2ccccc12)[N+](=O)[O-]` gave hcDAF-12 act 5.7*, DAX1 inh-1 0.0, ssDAF-12 act -0.3 and hgDAF12 agonist 4.2.
Screening O=C(Nc1cccc([N+](=O)[O-])c1)NC1CCCCN(Cc2ccc(Cl)cc2)C1=O (stereo unspecified) returned hcDAF-12 act -3.7, DAX1 inh-1 -0.9, ssDAF-12 act -1.9 and hgDAF12 agonist 0.9.
For COc1ccc(/C=N/Nc2nc3ccccc3[nH]2)c(OC)c1OC the results were hcDAF-12 act -3.5, DAX1 inh-1 -0.3, DAX1 inh-2 7.5*, ssDAF-12 act -2.8 and hgDAF12 agonist -4.1.
For OC1CCN(Cc2ccc(OCc3ccccc3)cc2)CC1 the results were hcDAF-12 act 6.3*, DAX1 inh-1 1.6, DAX1 inh-2 2.2, ssDAF-12 act -0.2 and hgDAF12 agonist 11.3*.
Screening Oc1ccccc1C1=Nc2nc3ccccc3n2C(c2ccccc2)C1 (stereo unspecified) returned hcDAF-12 act 4.4, DAX1 inh-1 1.7, DAX1 inh-2 1.1, ssDAF-12 act 0.8 and hgDAF12 agonist 13.1*.
Cc1c(C(=O)Nc2nccs2)sc2nc(-c3cccs3)cc(C(F)(F)F)c12 was read as hcDAF-12 act 3.3, DAX1 inh-1 0.7, DAX1 inh-2 0.0, ssDAF-12 act 1.2* and hgDAF12 agonist 1.1.
For O=C(O)c1ccc(OCCCCCCOC2CCCCO2)cc1 (stereo unspecified) the results were hcDAF-12 act -1.2, DAX1 inh-1 0.3, DAX1 inh-2 4.5*, ssDAF-12 act -1.2 and hgDAF12 agonist 0.7.
O=c1[nH][nH]c2cc(=O)n(-c3cccc(C(F)(F)F)c3)nc12 was read as hcDAF-12 act -0.5, DAX1 inh-1 0.4, DAX1 inh-2 -0.2, ssDAF-12 act 5.2* and hgDAF12 agonist -0.6.
Screening CCCCNC(=O)c1cc2c(-c3ccc(Cl)cc3)nn(C)c2s1 returned hcDAF-12 act 5.9*, DAX1 inh-1 -0.7, DAX1 inh-2 3.6, ssDAF-12 act 0.5 and hgDAF12 agonist 5.6.
CC1(C)OC(=O)C2=C(C[C@@H](C3CCCCC3)O[C@H]2c2ccc(F)cc2)O1 was read as hcDAF-12 act -0.2, DAX1 inh-1 -1.4, ssDAF-12 act -1.5 and hgDAF12 agonist -1.1.
For CN1CCC(=O)N([C@H](COc2ccccc2)Cc2ccccc2)CC1 the results were hcDAF-12 act -0.6, DAX1 inh-1 0.0, DAX1 inh-2 1.3, ssDAF-12 act -1.0 and hgDAF12 agonist -0.8.
Screening Cc1c(C(=O)N(C)Cc2nc3ccccc3c(=O)[nH]2)oc2ccccc12 returned hcDAF-12 act 0.6, DAX1 inh-1 -2.3, DAX1 inh-2 -0.9, ssDAF-12 act -0.6 and hgDAF12 agonist 4.2.
O=C(Nc1ccc(-c2nc3ncccc3o2)cc1)c1ccco1 was read as hcDAF-12 act 2.6, DAX1 inh-1 1.9, DAX1 inh-2 0.1, ssDAF-12 act 0.2 and hgDAF12 agonist 10.6*.
Cc1ccccc1-c1nc2sc3c(c2c(=O)n1N)CCCC3 was read as hcDAF-12 act -1.5, DAX1 inh-1 0.2, DAX1 inh-2 4.5*, ssDAF-12 act -1.1 and hgDAF12 agonist -2.3.
`COc1ccc(Nc2nc(-c3ccc(OC)cc3)cs2)cc1` gave hcDAF-12 act 1.4, DAX1 inh-1 1.4, DAX1 inh-2 1.7, ssDAF-12 act -1.3 and hgDAF12 agonist 11.6*.
COc1ccc(C)cc1-n1nnnc1SCc1nc2ccccc2s1 was read as hcDAF-12 act 5.9*, DAX1 inh-1 1.3, DAX1 inh-2 0.1, ssDAF-12 act 1.2* and hgDAF12 agonist 6.2.
Screening CCc1ccccc1NC(=O)CNC(=O)c1ccc(-n2cncn2)c([N+](=O)[O-])c1 returned hcDAF-12 act -0.5, DAX1 inh-1 -0.7, DAX1 inh-2 -0.4, ssDAF-12 act -0.9 and hgDAF12 agonist -1.6.
For COC(=O)C1CN(Cc2cn(Cc3ccc(OC)cc3)nn2)CCS(=O)(=O)N1Cc1ccccc1 (stereo unspecified) the results were hcDAF-12 act -2.3, DAX1 inh-1 -1.5, ssDAF-12 act -1.5 and hgDAF12 agonist -2.4.
Screening COc1ccc(C2/C(=C(\O)c3cccc(OC)c3)C(=O)C(=O)N2c2ccccn2)cc1 (stereo unspecified) returned hcDAF-12 act -1.5, DAX1 inh-1 -0.6, DAX1 inh-2 6.8*, ssDAF-12 act -1.2 and hgDAF12 agonist 0.8.
Screening Cn1cnnc1SCC(=O)c1c[nH]c2ccccc12 returned hcDAF-12 act 5.5, DAX1 inh-1 1.0, DAX1 inh-2 1.4, ssDAF-12 act 0.8 and hgDAF12 agonist 4.3.
O=c1c2ccc(F)cc2nc2sc(Nc3ccc4c(c3)CCC4)nn12 was read as hcDAF-12 act 2.5, ssDAF-12 act 0.2 and hgDAF12 agonist 10.6*.
Screening Cc1oc(-c2ccccc2Cl)nc1CS(=O)CC(=O)NCc1ccco1 (stereo unspecified) returned hcDAF-12 act 0.5, DAX1 inh-1 -0.1, DAX1 inh-2 0.8, ssDAF-12 act -0.8 and hgDAF12 agonist 0.8.
CCOC(=O)c1ccc(NC(=O)c2nc[nH]c2C(=O)N2CCN(C(=O)OC(C)(C)C)CC2)cc1 was read as hcDAF-12 act -1.3, DAX1 inh-1 0.2, ssDAF-12 act -1.4 and hgDAF12 agonist -2.4.
`CCCc1nc2ccc(C(=O)OC)cn2c1Cc1ccccc1` gave hcDAF-12 act 5.3, DAX1 inh-1 0.1, ssDAF-12 act 1.0* and hgDAF12 agonist 0.7.
For O=C(NCc1ccccc1F)C1C2C=CC3(CN(Cc4ccccc4)C(=O)C13)O2 (stereo unspecified) the results were hcDAF-12 act -2.0, DAX1 inh-1 0.3, ssDAF-12 act -1.2 and hgDAF12 agonist -1.5.
